A selection: hits, their analogues and other compounds. The true share with any hit is near 11%.
HEK293 tox: HEK 293 cell cytotoxicity. 94,000 compounds, 6.6% hits. Potency, µM (top dose mostly 115 µM), for the others: at the top dose activity change, negative = cytotoxicity, hits mostly inhibitors. AID 1345083. HEK 293 viability, ATP luminescence (CellTiter-Glo), 48-72 h; note: % is set by controls: 0 for no effect and ±100 for the full control effect; nearly all actives have a fitted effect of over 60% in size
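HEK 293 cells seeded at 250 cells/well were exposed to compound for 48 or 72 hr at 37 degree Celsius. Viability taken as ATP content by CellTiter-Glo luminescence.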
NIH3T3 tox: cytotoxic compounds in NIH 3T3 cells. NIH 3T3 viability, CellTiter-Glo ATP luminescence, 48-72 h. Potency, µM (highest dose often 96.7 µM), inactives show at the top dose activity change, negative = cytotoxicity, actives largely listed as inhibitors. 94,000 compounds, 4.3% hits. AID 1345082; note: % is set by controls: 0 for no effect and ±100 for the full control effect; nearly all actives have a fitted effect of over 55% in size
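Luminescent ATP readout (CellTiter-Glo, 10 min RT) after 48 or 72 hr compound exposure of NIH 3T3 cells seeded at 400 cells/well in 1536-well format; quantitative HTS.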
FLuc inh: blocks purified firefly luciferase enzyme activity; P08659; purified P. pyralis luciferase, luminescence, biochemical; Potency, µM (top dose mostly 115 µM), most hits filed as inhibitors; 76,000 compounds, 2.5% hits; note: % is set by controls: 0 for no effect and ±100 for the full control effect; nearly all actives have a fitted effect of over 65% in size
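Luminescence read by CCD imager after adding enzyme (10nM final) to wells holding compound, titrated in qHTS. Substrates 10uM each D-luciferin and ATP; buffer 50mM Tris acetate pH 7.5, 10mM Mg acetate, Tween-20, BSA.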
hNpr1 antagonist: antagonists of human natriuretic peptide receptor Npr1; P16066; HEK293 hNpr1 GloSensor cGMP, ANP-stimulated luminescence; 76,000 compounds, 1.6% hits; Potency, µM (top dose mostly 46.3 µM), without a hit: at the top dose activity change, negative = inhibition, actives largely listed as inhibitors; calls by dose curve; note: % is set by controls: 0 for no effect and ±100 for the full control effect; nearly all actives have a fitted effect of over 60% in size
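HEK293 cells stably expressing human Npr1 and cGMP GloSensor pGS-40F, loaded 2 h with 2% GloSensor reagent, given compound 30 min at room temperature. Luminescence read before and 20 min after 0.1 nM hNppA.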
NPR1 antag cnf: confirmation of human Npr1 natriuretic peptide receptor antagonists; shares compounds with hNpr1 antagonist; HEK293 hNpr1 cGMP GloSensor luminescence, ANP-stimulated; Potency, µM (doses to about 57.6 µM), for inactives: top-dose activity change, negative = inhibition, most hits filed as inhibitors; 1,400 compounds, 76% hits; AID 1347044; calls by dose curve; note: nearly all actives have a fitted effect of over 70% in size
Npr2 selectivity: selectivity test of Npr1 antagonists against human Npr2 | shares compounds with hNpr1 antagonist | HEK293 hNpr2 GloSensor cGMP luminescence, CNP-stimulated | Potency, µM (doses to about 57.6 µM), for inactives: at the top dose activity change, negative = inhibition, actives largely listed as inhibitors | 1,400 compounds, 67% hits | AID 1347046; calls by dose curve; note: nearly all actives have a fitted effect of over 70% in size
Target sequence (P20594 whole entry, looked up): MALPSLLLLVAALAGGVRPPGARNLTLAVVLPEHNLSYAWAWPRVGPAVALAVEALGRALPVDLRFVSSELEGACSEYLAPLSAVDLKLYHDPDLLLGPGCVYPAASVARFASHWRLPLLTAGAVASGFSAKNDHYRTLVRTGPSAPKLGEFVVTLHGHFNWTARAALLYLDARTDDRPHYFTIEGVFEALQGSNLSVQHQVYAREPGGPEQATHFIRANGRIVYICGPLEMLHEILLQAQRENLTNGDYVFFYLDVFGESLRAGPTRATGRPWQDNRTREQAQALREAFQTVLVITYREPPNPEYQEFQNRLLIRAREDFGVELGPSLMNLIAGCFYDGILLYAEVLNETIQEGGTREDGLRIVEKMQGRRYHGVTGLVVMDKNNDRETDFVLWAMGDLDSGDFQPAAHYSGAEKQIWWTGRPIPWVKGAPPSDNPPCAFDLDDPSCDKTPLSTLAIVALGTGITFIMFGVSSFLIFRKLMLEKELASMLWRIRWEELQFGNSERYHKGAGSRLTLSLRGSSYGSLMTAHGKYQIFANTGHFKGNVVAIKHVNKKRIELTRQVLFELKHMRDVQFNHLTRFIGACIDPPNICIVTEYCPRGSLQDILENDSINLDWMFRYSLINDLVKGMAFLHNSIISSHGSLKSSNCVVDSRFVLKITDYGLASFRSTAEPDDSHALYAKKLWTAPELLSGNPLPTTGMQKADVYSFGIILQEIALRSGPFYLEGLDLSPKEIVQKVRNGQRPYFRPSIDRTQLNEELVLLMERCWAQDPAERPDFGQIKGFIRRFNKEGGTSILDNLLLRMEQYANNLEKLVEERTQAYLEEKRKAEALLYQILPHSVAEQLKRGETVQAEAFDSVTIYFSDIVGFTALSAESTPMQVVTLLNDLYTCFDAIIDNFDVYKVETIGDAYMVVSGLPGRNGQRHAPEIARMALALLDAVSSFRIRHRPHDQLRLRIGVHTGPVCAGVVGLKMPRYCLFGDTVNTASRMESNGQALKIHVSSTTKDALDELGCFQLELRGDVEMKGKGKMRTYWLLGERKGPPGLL
FLuc counter: counter-screen for Npr1 antagonists: firefly luciferase inhibitors. shares compounds with hNpr1 antagonist. purified FLuc enzyme, luminescence, Km substrate. Potency, µM (top dose mostly 57.6 µM), for the others: at the top dose activity change, negative = inhibition, actives largely listed as inhibitors. 1,400 compounds, 0.7% hits. AID 1347047; note: 0% is about no effect
GloSensor cGMP: reduces cGMP signal in GloSensor control cells | shares compounds with hNpr1 antagonist | HEK293 GloSensor cGMP, SNP-stimulated, luminescence | 1,400 compounds, 69% hits | Potency, µM (doses to about 57.6 µM), inactives show at the top dose activity change, negative = inhibition, most hits filed as inhibitors; calls by dose curve; note: % is set by controls: 0 for no effect and ±100 for the full control effect; nearly all actives have a fitted effect of over 70% in size
Active calls of the source: *; i = inactive; ? = inconclusive; . = no result given; [ ] = another dose, or the depositor's remark. Unless noted, calls come from the whole dose curve; as a rule, active = well fitted curve in the direction sought with a large enough effect; inconclusive = small, poorly fitted or top-dose-only effect, or another doubt; inactive = no such curve, though single readings can be large; an effect the other way counts as inactive or inconclusive. Potency is the fitted concentration of half-maximal effect.

SMILES	HEK293 tox	NIH3T3 tox	FLuc inh	hNpr1 antagonist	NPR1 antag cnf	Npr2 selectivity	FLuc counter	GloSensor cGMP
COC(=O)[C@@H]1Cc2ncn(Cc3ccc(Cl)cc3)c2CN1C(=O)c1cccs1	-10%[172 µM]	?	i	-22%[70.6 µM]	-22%[86.2 µM]	-24%[86.2 µM]	2%[86.2 µM]	5%[86.2 µM]
O=C(Nc1ccccc1)N1CCN(C(=O)c2nc3cccnc3n(CCc3ccccc3)c2=O)CC1	-22%	?	.	.	.	.	.	.
COc1cc(-c2noc(-c3ncn4c3COC(c3ccc(F)cc3)C4)n2)cc(OC)c1OC (stereo not drawn)	?	?	i	0%	.	.	.	.
CC(C)S(=O)(=O)N1CC(Oc2ccc(-c3noc(C4CCOCC4)n3)cc2)C1	?	-14%	i	2.2µM*	11µM*	12µM*	-1%	11µM*
O=C(NC1CCCCCC1)C1CCc2nnc(C3CC3)n21 (stereo not drawn)	-20%	?	.	.	.	.	.	.
CCN(CCOC)C(=O)c1coc(COc2ccc3sc(C)nc3c2)n1	?	-26%	i	-1%	.	.	.	.
COc1ccc(C(=O)Nc2ccc(-c3noc([C@@H]4CCCN4Cc4ccc(F)cc4)n3)cn2)cc1	?	?	i	11µM*	14µM*	17µM*	-22%	12µM*
COc1ccc(C2(C(=O)N3CCC(Cc4nc(-c5ccccc5)no4)CC3)CC2)cc1	?	?	i	7.9µM*	7.7µM*	9.7µM*	0%	9.7µM*
CC(C)(Oc1nn(Cc2cccc(Cl)c2)c2ccccc12)C(=O)NCCc1cnc[nH]1	?	?	i	22µM*	28µM*	25µM*	2%[86.2 µM]	25µM*
Cc1ccc(NC(=O)N2CCC3(CC2)CC(Cc2nc(-c4ccccc4)no2)CCO3)cc1C (stereo not drawn)	?	?	i	10µM*	12µM*	15µM*	-6%	12µM*
O=C(COc1ccc(F)cc1)Nc1cccc(-c2nnc3n2CCCC3)c1	?	-24%	?	-21%	.	.	.	.
COc1ccc(NC(=O)c2cc3n(n2)CC(c2ccc(Cl)cc2)OC3)cc1Cl (stereo not drawn)	?	?	i	?	.	.	.	.
CCOC(=O)[C@@H]1[C@@H](OC(N)=O)C(=O)N(C(C)C)C12CCN(S(=O)(=O)c1ccccc1)CC2	2%	?	.	.	.	.	.	.
Cc1nnc([C@@H]2CC(F)(F)CN2C(=O)COc2ccccc2)o1	-10%	-5%	i	-1%	.	.	.	.
Cc1ccccc1-c1cc(-c2c(C)noc2C)cc2c1C(=O)N(C)C2	?	?	i	-1%[70.6 µM]	.	.	.	.
Cc1nn(Cc2ccccc2)c(C)c1[C@@H]1C=C[C@@H](NC(=O)c2ccc3c(c2)OCO3)C1	28µM*	?	i	32µM*	35µM*	35µM*	-13%[86.2 µM]	35µM*
O=C(c1ccc(-c2ncc3cnc(-c4cccc(F)c4)cn23)cc1)N1CCc2cccnc21	10µM*	32µM*	i	18µM*	14µM*	14µM*	-17%[86.2 µM]	18µM*
Cc1noc(C)c1-c1cc2c(c(-c3ccc(F)c(Cl)c3)c1)C(=O)N(C)C2	?	?	i	8.9µM*	16µM*	8.9µM*	-1%[86.2 µM]	7.9µM*
COc1ccc(-c2cn3cc(C(=O)NCCc4ccc(Cl)cc4)nc3s2)cc1	-6%	-26%	.	.	.	.	.	.
Cc1ccc(C(=O)N2CCC(Cc3nc(-c4ccccc4)no3)CC2)cn1	?	?	i	6.3µM*	4.8µM*	5.4µM*	23%	4.3µM*
Cc1cc(=O)n(CC(=O)Nc2cccc(C(F)(F)F)c2)c(N2CCC(C)CC2)n1	35µM*	22µM*	i	10µM*	12µM*	14µM*	4%	11µM*
COCCNC(=O)c1ccc(OC2CCN(CCc3ccccc3)CC2)c(Cl)c1	?	?	i	11%	.	.	.	.
Cc1nn2c(c1-c1ccccc1C(N)=O)N(CCCc1ccccc1)CCC2	11µM*	11µM*	i	1.1µM*	2.8µM*	?	0%[86.2 µM]	3.5µM*
Cc1nc(N2CCC(C(=O)NC3CCCCCC3)CC2)cc(C(F)(F)F)n1	?	-31%	i	?	14µM*	12µM*	-1%	9.7µM*
CCN1CCN(C(=O)c2nc3sccn3c2-c2cccc(C(F)(F)F)c2)CC1	-19%	-27%	.	.	.	.	.	.
SMILES	HEK293 tox	NIH3T3 tox	FLuc inh	hNpr1 antagonist	NPR1 antag cnf	Npr2 selectivity	FLuc counter	GloSensor cGMP
COc1ccc(C(=O)N2CCC3(CC2)N=C(c2ccc(Br)cc2)NO3)cc1OC	?	-24%	i	10µM*	6.9µM*	11µM*	-1%	6.9µM*
O=C(c1ccc2ccccc2n1)N1CCC(n2c(=O)[nH]c3ccccc32)CC1	?	-7%	.	.	.	.	.	.
O=C1CCN(Cc2ccc(C(F)(F)F)cc2)CCCC(c2nc(-c3cccnc3)no2)CCN1 (stereo not drawn)	45µM*	?	i	8.9µM*	17µM*	17µM*	2%	15µM*
CN(C)c1ccc(C(=O)NC2CCN(c3cc(-c4ccc(F)cc4)[nH]n3)C2)cc1 (stereo not drawn)	?	?	i	-19%	.	.	.	.
CCc1noc(CC2CCOC3(CCN(S(=O)(=O)c4cccc(Cl)c4)CC3)C2)n1 (stereo not drawn)	?	?	i	10µM*	22µM*	?	-2%	22µM*
COc1ccc2ccc(OCc3nc(C(=O)N4CCNC(=O)C4C)co3)cc2c1 (stereo not drawn)	?	?	i	11µM*	24µM*	22µM*	-5%	22µM*
Cc1nn2c(c1-c1ccccc1[S+](C)(=O)[O-])N(CCCc1ccccc1)CCC2	?	?	i	18µM*	5.6µM*	25µM*	3%[86.2 µM]	4.4µM*
COc1ccc(Nc2ccnc(N3CCN(C(=O)Nc4ccc(Cl)cc4)CC3)n2)cc1	?	-22%	.	.	.	.	.	.
Oc1ccc(-c2nc(C3CC3)nc3c2CCN(Cc2cccc4ccccc24)CC3)cc1	18µM*	?	i	-24%	-27%[86.2 µM]	?	2%[86.2 µM]	-32%[86.2 µM]
O=C(C1CC1)N1CCC2(CC1)CCN(CCc1ccccc1)c1ccccc1O2	?	-30%	?	9%	.	.	.	.
